Laboratory results published in the supplement of paper PMC11732987, “Enantioselective OTUD7B fragment discovery through chemoproteomics screening and high-throughput optimisation” (Communications Chemistry, 2025).

Key:
Assay in all cases: log2 ratio of Biotin-Ahx-Ub-VS probe labelling (fragment/DMSO); higher = less target engagement (more negative = stronger competition), active = hit call of the paper (q ≤ 0.05, log2 ratio ≤ -1)
Conditions in all cases: compound concentration: 200 uM; treatment time: 3 h
[1] = biological target: USP34 (UniProt Q70CQ2)
In short: (§1)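 The table lists average log2 ratios of fragment over vehicle, from an unpaired t-test on global-median-normalised Spectronaut label-free quantities. Proteins with ≥2 unique peptides were used. Samples were HEK293T lysate (495 µg) treated in triplicate with fragment at 200 µM or vehicle for 3 h, then with Biotin-Ahx-Ub-VS (0.5 µM final) for 1 h, with labelled DUBs NeutrAvidin-enriched and run by diaPASEF LC-MS/MS.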

[2] = biological target: T1, USP36 (UniProt Q9P275)
T1 sequence (whole entry): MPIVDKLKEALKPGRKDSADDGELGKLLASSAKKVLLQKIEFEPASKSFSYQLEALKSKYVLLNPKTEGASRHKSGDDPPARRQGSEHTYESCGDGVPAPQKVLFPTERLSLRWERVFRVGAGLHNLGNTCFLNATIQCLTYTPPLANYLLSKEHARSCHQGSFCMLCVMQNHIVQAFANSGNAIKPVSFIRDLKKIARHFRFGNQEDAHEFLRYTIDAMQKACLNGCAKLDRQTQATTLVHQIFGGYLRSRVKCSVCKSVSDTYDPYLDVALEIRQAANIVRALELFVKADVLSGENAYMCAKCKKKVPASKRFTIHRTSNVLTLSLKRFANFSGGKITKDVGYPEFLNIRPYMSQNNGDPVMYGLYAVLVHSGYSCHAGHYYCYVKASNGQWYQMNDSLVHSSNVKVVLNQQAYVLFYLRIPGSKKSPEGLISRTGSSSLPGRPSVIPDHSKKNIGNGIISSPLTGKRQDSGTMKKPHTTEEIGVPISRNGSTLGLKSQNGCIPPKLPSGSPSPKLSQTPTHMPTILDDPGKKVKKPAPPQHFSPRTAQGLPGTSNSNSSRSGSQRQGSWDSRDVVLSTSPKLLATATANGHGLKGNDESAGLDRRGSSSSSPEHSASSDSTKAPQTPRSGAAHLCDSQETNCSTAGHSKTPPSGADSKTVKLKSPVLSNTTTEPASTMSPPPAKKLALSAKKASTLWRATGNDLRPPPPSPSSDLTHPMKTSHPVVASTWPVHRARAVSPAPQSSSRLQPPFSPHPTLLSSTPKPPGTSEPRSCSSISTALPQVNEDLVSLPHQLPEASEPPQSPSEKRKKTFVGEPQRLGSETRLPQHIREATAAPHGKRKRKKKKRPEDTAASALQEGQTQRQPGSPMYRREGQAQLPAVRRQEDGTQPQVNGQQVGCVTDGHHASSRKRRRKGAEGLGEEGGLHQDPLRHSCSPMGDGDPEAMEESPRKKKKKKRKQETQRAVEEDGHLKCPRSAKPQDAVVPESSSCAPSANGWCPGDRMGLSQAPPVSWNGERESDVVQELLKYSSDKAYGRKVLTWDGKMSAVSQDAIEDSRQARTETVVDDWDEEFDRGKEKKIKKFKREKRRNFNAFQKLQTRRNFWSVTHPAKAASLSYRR
In short: as §1

[3] = biological target: T2, USP38 (UniProt Q8NB14)
T2 sequence (whole entry): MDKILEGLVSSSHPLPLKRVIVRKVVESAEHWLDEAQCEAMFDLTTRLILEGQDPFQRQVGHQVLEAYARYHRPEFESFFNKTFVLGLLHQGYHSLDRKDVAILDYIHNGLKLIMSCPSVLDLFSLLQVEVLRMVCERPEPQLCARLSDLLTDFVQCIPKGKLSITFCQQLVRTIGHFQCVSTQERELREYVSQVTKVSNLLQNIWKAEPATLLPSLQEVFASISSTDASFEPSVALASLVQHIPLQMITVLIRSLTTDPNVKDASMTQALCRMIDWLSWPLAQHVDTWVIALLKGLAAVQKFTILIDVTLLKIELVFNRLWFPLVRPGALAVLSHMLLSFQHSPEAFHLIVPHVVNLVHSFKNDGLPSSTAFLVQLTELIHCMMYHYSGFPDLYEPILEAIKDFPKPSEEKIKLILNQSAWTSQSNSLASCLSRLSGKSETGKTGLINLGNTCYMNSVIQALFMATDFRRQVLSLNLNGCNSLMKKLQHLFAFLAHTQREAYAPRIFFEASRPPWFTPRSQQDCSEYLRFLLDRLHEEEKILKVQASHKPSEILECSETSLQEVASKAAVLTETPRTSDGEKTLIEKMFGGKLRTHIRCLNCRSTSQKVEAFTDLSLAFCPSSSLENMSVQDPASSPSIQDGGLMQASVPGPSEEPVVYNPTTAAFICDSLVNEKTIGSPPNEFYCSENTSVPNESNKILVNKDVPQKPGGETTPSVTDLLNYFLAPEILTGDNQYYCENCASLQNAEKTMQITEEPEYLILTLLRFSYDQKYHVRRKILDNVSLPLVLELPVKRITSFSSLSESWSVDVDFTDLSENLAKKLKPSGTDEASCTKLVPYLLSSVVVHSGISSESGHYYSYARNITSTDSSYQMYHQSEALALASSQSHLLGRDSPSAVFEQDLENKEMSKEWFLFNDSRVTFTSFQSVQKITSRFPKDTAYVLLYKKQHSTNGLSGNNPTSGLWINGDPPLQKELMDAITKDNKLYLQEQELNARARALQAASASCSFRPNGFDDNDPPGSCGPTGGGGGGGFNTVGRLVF
In short: as §1

[4] = biological target: T3, USP39 (UniProt Q53GS9)
T3 sequence (whole entry): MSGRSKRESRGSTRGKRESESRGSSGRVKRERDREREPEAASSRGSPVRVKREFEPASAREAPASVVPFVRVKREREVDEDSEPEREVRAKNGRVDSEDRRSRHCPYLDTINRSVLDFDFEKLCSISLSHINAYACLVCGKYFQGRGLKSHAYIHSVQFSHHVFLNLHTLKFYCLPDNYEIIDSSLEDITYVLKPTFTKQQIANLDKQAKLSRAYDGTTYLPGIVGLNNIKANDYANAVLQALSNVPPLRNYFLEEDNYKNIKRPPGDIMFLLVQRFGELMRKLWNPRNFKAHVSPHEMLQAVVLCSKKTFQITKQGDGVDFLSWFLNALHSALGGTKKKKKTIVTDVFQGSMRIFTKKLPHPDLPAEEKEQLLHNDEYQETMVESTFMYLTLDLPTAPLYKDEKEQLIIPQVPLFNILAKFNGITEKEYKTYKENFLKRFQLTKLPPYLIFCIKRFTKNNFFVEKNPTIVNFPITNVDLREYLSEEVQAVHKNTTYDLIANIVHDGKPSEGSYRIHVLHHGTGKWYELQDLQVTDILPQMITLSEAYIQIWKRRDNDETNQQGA
In short: as §1

[5] = biological target: T4, USP4 (UniProt Q13107)
T4 sequence (whole entry): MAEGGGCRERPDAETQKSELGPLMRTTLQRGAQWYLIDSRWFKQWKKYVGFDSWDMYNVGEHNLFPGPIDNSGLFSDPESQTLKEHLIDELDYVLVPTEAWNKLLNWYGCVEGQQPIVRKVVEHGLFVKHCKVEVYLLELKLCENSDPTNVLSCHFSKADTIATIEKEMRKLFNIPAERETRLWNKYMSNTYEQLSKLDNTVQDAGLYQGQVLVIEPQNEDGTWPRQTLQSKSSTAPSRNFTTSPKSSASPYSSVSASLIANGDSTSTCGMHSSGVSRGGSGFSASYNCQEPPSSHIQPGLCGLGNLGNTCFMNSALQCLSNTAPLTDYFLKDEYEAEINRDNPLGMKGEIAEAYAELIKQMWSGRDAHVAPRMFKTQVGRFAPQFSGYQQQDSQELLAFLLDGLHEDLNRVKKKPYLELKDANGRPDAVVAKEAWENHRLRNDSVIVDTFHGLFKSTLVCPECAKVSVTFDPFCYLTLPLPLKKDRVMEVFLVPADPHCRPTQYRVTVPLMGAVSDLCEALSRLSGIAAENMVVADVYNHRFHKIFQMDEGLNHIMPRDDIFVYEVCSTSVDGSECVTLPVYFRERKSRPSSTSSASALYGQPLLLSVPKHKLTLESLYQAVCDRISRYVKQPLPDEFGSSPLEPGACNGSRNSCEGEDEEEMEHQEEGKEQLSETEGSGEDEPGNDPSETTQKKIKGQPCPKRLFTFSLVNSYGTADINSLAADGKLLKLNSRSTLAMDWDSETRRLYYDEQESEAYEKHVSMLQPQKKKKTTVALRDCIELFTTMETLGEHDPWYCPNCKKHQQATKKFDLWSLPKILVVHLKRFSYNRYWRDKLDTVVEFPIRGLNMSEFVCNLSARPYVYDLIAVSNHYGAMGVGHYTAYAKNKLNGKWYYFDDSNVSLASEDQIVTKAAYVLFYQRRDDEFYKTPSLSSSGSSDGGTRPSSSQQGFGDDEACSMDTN
In short: as §1

Measured: log2 ratio of Biotin-Ahx-Ub-VS probe labelling

Chain of USP34 (Q70CQ2 whole entry, the tested form may be a part): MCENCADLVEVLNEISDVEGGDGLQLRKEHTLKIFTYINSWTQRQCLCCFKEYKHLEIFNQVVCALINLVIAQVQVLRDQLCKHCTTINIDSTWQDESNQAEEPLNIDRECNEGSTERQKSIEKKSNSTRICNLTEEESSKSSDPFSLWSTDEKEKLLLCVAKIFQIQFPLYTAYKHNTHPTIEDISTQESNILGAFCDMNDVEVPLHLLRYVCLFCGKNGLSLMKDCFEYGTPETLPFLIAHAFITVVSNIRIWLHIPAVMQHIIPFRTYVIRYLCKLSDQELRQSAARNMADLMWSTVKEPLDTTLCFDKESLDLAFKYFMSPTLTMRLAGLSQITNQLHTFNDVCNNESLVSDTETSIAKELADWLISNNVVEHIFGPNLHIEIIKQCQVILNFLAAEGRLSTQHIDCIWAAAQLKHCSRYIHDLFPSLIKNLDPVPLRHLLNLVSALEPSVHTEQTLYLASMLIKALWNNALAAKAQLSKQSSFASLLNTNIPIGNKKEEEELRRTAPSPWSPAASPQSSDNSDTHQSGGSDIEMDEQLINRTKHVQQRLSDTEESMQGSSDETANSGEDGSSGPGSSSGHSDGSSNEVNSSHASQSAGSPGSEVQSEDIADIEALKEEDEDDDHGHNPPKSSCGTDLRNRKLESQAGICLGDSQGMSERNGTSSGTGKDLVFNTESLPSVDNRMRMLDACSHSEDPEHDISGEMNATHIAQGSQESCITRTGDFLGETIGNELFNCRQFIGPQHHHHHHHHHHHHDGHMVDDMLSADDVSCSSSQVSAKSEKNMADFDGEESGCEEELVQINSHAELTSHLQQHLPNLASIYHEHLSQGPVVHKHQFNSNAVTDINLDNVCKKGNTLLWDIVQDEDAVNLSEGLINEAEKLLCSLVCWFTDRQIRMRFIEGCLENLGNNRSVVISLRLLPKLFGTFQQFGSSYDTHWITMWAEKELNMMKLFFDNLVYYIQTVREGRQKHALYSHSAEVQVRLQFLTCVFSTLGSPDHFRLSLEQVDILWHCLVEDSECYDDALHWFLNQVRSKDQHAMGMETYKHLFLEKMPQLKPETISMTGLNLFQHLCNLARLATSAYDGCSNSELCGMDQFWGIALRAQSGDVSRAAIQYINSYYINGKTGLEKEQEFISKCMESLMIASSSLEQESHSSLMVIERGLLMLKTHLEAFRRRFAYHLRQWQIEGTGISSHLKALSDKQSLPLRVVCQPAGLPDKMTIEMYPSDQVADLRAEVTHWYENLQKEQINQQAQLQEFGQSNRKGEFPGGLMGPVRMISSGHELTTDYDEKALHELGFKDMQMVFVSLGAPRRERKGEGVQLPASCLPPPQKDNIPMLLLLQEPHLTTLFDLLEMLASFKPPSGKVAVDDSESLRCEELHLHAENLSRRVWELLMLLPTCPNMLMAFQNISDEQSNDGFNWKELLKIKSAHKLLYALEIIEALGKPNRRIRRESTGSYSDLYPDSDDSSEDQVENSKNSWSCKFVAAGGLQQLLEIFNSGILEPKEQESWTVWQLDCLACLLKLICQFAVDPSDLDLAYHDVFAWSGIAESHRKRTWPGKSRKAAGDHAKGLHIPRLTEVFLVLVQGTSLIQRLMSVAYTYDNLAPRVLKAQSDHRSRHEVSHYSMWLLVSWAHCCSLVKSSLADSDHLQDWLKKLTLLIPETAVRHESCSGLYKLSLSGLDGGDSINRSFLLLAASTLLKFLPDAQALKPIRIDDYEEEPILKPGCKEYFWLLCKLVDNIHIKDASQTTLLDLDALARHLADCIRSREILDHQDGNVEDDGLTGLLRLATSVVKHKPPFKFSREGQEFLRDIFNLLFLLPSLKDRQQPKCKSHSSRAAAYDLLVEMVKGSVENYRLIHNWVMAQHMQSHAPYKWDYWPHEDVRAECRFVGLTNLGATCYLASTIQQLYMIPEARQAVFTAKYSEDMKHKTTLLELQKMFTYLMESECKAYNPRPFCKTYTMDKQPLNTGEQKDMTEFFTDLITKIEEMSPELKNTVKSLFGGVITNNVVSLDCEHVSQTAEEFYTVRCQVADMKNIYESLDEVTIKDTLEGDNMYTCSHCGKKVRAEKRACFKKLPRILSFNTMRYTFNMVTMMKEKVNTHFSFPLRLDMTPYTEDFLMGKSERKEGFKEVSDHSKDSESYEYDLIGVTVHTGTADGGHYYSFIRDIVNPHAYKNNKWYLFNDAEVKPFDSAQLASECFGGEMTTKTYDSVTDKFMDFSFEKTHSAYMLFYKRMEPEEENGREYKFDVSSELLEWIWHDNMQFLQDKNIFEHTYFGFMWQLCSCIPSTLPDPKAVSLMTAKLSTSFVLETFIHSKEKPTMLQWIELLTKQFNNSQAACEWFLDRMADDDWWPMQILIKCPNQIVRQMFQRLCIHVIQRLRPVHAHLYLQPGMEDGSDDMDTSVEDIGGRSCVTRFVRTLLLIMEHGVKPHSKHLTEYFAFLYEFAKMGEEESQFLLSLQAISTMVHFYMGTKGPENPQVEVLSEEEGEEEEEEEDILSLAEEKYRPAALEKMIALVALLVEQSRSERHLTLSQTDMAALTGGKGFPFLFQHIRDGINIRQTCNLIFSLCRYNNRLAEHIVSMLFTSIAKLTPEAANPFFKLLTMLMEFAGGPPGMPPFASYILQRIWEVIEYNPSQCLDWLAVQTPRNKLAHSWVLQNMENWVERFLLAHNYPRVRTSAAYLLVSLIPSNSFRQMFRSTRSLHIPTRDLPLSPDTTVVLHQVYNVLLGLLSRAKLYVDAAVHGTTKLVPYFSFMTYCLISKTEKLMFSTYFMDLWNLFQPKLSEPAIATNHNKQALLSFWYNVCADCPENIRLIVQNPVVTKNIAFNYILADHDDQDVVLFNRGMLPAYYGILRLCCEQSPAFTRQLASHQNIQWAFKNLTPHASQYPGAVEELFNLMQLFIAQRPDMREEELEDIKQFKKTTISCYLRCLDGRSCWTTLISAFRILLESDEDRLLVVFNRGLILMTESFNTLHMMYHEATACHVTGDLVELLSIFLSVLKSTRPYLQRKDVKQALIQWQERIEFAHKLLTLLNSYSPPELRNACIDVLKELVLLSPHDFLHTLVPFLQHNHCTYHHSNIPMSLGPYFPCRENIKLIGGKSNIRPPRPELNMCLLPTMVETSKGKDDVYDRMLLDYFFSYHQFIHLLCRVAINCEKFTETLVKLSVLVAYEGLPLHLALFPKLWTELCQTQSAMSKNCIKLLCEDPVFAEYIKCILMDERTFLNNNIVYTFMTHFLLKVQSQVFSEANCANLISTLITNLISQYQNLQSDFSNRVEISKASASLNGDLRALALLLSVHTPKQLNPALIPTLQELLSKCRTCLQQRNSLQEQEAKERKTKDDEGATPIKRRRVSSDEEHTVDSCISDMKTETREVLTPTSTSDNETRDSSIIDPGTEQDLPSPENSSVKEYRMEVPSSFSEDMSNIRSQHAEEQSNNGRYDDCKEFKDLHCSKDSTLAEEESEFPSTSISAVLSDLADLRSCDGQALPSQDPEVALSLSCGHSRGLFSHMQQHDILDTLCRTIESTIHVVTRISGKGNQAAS

CCN(Cc1ccc(C#N)cc1F)C(=O)CCl
inactive: [1] -0.454 | [2] -0.0792 | [3] -0.292 | [4] -0.0856 | [5] -0.105
